Assay outcomes: PubChem, National Center for Advancing Translational Sciences (NCATS)
Most compounds without a hit are left out; they make up all but 2.8% or so of the library.
POLI inh: qHTS for Inhibitors of Polymerase Iota; DNA polymerase iota (Homo sapiens), Q9UNA4; Pol iota fluorescent replication assay, 10 min; Potency, µM (highest dose often 115 µM), without a hit: at the top dose activity, negative = inhibition, usual class: inhibitors; hit rate 1% among 390,000; note: potency is the fitted concentration of half-maximal effect
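Pol iota at 10 nM preincubated 15 min with compounds at room temperature; reaction started with fluorescent substrate, 50 nM final. Fluorescence read kinetically at 0 and 10 min; buffer-only wells as negative control.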
POLH inh: qHTS for Inhibitors of Polymerase Eta | DNA polymerase eta (Homo sapiens), Q9Y253 | recombinant Pol eta, fluorescent DNA replication assay | Potency, µM (doses to about 114 µM), inactives show at the highest dose activity change, negative = inhibition, actives largely listed as inhibitors | hit rate 1.2% among 390,000 | AID 588591, 2011; note: potency is the fitted concentration of half-maximal effect; % is set by controls: 0 for no effect and ±100 for the full control effect
Target sequence (Q9Y253 whole entry, looked up): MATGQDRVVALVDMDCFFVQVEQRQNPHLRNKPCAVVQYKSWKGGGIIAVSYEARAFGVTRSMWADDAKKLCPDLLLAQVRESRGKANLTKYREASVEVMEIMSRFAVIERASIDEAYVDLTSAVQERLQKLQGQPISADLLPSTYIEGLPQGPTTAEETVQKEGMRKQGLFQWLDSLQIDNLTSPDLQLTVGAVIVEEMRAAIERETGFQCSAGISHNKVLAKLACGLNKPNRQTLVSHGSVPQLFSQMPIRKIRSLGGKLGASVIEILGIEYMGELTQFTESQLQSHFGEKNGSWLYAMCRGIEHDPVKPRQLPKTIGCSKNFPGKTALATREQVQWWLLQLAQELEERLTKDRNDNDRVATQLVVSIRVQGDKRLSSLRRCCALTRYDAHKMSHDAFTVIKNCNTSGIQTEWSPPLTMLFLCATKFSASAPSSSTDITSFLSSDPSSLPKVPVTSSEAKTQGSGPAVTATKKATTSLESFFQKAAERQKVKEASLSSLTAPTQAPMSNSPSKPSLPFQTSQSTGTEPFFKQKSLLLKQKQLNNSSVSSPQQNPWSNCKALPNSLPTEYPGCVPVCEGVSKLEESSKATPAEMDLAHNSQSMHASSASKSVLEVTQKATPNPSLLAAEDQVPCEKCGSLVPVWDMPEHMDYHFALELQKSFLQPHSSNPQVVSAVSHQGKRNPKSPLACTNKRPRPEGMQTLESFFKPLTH
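Pol eta (10 nM) was preincubated with compounds for 15 min at room temperature, after which fluorescent replication substrate (50 nM final) was added to start the reaction. Fluorescence was read kinetically at 0 and 10 min.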
Pol beta inh: qHTS Assay for Inhibitors of DNA Polymerase Beta; P06746; Pol beta primer extension/strand displacement, fluorescence kinetic; Potency, µM (series often up to 114 µM), for inactives: at the highest dose activity change, negative = inhibition, hits mostly inhibitors; hit rate 1.3% among 340,000; AID 485314, 2010; note: potency is the fitted concentration of half-maximal effect; % is set by controls: 0 for no effect and ±100 for the full control effect
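Preincubation: enzyme (10 nM) with compound, 15 min, RT. Reaction: substrate added to 50 nM final. Reads: 0 and 10 min. Analysis: normalized, Hill fit.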
PI5P4K alpha inh: qHTS for Inhibitors of phosphatidylinositol 5-phosphate 4-kinase (PI5P4K); Phosphatidylinositol 5-phosphate 4-kinase type-2 alpha (Homo sapiens), P48426; PI5P4Kalpha enzyme, ADP-Glo luminescence, 60 min; stronger effect = lower value; max response, %; hit rate 1.2% among 330,000; active = max response of -50% or lower; inconclusive = between -30% and -50%; inactive = -30% or higher; note: value at the top dose of about 77 µM; % is set by controls: 0 for no effect and ±100 for the full control effect
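Quantitative HTS of the MLSMR library against PI5P4Kalpha with substrate. ATP added last at 5 microM final; room temperature, 60 minutes. Remaining ATP depleted, ADP converted and read as luminescence.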
WRN inhibitor: qHTS for Inhibitors of WRN Helicase. Bifunctional 3'-5' exonuclease/ATP-dependent helicase WRN (Homo sapiens), Q14191. WRN helicase unwinding, fluorescent forked duplex, kinetic. Potency, µM (doses to about 114 µM), for the others: at the top dose activity change, negative = inhibition, most hits filed as inhibitors. hit rate 0.46% among 360,000. AID 651768, 2012; note: potency is the fitted concentration of half-maximal effect; % is set by controls: 0 for no effect and ±100 for the full control effect; nearly all actives have a fitted effect of over 55% in size
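Kinetic fluorescence helicase assay: unwinding of a quenched forked DNA duplex (100 nM final) with 2 mM ATP final raises red fluorescence (525/598 nm). Compounds sat 15 min at room temperature with 20 nM WRN beforehand.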
Pol kappa inh: qHTS for Inhibitors of Polymerase Kappa | Potency, µM (top dose mostly 107 µM), inactives show top-dose activity, negative = inhibition, hits mostly inhibitors | DNA polymerase kappa (Homo sapiens), Q9UBT6 | hit rate 0.53% among 400,000 | purified Pol kappa, fluorescent DNA synthesis assay, 10 min; note: potency is the fitted concentration of half-maximal effect; % is set by controls: 0 for no effect and ±100 for the full control effect
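Fluorescent qHTS in 1536-well format: enzyme (10 nM) and compound sat 15 min at room temperature before 50 nM substrate (final) was added. Signal taken at 0 and 10 min; no-enzyme buffer wells were negative controls.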
* marks the source's active call; other numbers are inactive results; u = inconclusive; x = no result given; ! = repeats disagree; [ ] = dose if it differs, or a comment. Unless noted, calls come from the whole dose curve; as a rule, active = well fitted curve in the direction sought with a large enough effect; inconclusive = small, poorly fitted or top-dose-only effect, or another doubt; inactive = no such curve, though single readings can be large; an effect the other way counts as inactive or inconclusive.

SMILES	POLI inh	POLH inh	Pol beta inh	PI5P4K alpha inh	WRN inhibitor	Pol kappa inh
Cc1c(N=O)c(-c2ccccc2)n(O)[n+]1[O-]	x	-6%	x	0	-3%	x
COc1cc(/C=C(\C#N)C(=O)Nc2nnc(C(F)(F)F)s2)ccc1OCc1ccc(C(F)(F)F)cc1C(F)(F)F	x	x	x	x	x	6.7µM*
C/[N+]([O-])=C\c1coc2ccccc2c1=O	-5%	-14%	5%	-10	-3%	-7%
COc1ccc(CCC(=O)NCc2ccco2)cc1	-53%	20µM*	40µM*	-28	u	u
Fc1ccc(-c2nn(-c3ccc(Cl)cc3)c3c2cnc2ccc(F)cc23)cc1	13%	-5%	21%	x	x	-2%[60.1 µM]
O=C(Nc1ccc2nc(-c3ccco3)c(-c3ccco3)nc2c1)N1CCCC1	3.2µM*	x	x	x	x	32µM*
COc1ccc(CC(=O)OCC(=O)NCc2ccco2)cc1OC	15%	-14%	x	2	0%	1%
O=C1c2ccccc2C(=O)N1CCCC[C@]12Cc3ccccc3C(O1)c1c(c3ccccc3oc1=O)O2	x	x	-13%[22.9 µM]	x	x	x
O=C(Nc1ccccc1O)c1ccc2c(c1)C(=O)N(N1C(=O)c3ccccc3C1=O)C2=O	7%	-20%	28µM*	-17	-36%	-13%
C=C1[C@@H](O)[C@H](CC(C)C)N(Cc2ccccc2Br)S1(=O)=O	2%	50µM*	x	4	-2%	6%
Cc1ccc2c(/C=C/c3c[nH]c4ccccc34)ccnc2c1C	40%	x	x	x	x	0%
CCN(CC)CCNc1cccc2sc3ccccc3c(=O)c12	x	-9%	x	3	-1%	x
CCOC(=O)c1c(C)[nH]c(C)c1S(=O)(=O)N1CCN(c2cccc(C)c2)C(C)C1 (stereo unspecified)	-2%	-6%	-9%	4	-8%	-9%
CCOc1ccc2c(c1)c(=O)c(S(=O)(=O)c1ccc(Cl)cc1)cn2Cc1ccccc1C	-6%	-7%	9%	x	x	-20%
O=C1c2c(O)cc(O)cc2O[C@H](c2ccc(O)c(O)c2)[C@H]1O	79µM*	4%	3.2µM*	-27	-8%[11.6 µM]	u
Cc1cccc(NC(=O)CSCC(=O)N(C)Cc2c(F)cccc2Cl)c1	-5%	-20%	x	-1	-4%	-10%
O=C(COC(=O)Cc1ccc(F)cc1)NCc1ccco1	u	u	22µM*	-2	4%[11.6 µM]	u
O=C(Nc1cc(C(F)(F)F)ccc1Cl)C1CCN(c2nnc(-n3cccc3)s2)CC1	u	u	4µM*	-10	-15%	-33%
Cc1ccc(C(=O)OCC(=O)NCc2ccco2)cc1	3%	u	4%	-16	-8%	-5%
O=C(c1cc(-c2cccnc2)nc2ccccc12)N1CCN(S(=O)(=O)c2cccs2)CC1	-11%	-10%	x	2	-7%	9%
O=C(O)c1ccccc1NS(=O)(=O)c1ccc(NN=Cc2cccc(Cl)c2)c([N+](=O)[O-])c1	u	20µM*	x	-66*	u	-28%
CCOc1ccc(N=Cc2c(C)[nH]n(-c3nc4ccccc4[nH]3)c2=O)cc1	5%	16µM*	22µM*	-19	u	u
CCOC(=O)C1=C(C)N=c2s/c(=C/c3ccco3)c(=O)n2C1c1cccc(OC)c1 (stereo unspecified)	u	u	32µM*	-23	-23%	-27%
C(=C\c1ccnc2ccccc12)/c1ccc(N(Cc2ccccc2)Cc2ccccc2)cc1	37%	x	x	x	x	9%
Cc1cccc(N/N=C/c2ccc(O)c(O)c2O)c1	u	u	10µM*	-23	-9%[11.6 µM]	u
SMILES	POLI inh	POLH inh	Pol beta inh	PI5P4K alpha inh	WRN inhibitor	Pol kappa inh
Cc1ccc(-n2nc3c(N4CCCC(C(=O)NCCc5ccccc5)C4)nnc(C)c3c2C)cc1 (stereo unspecified)	5%	-14%	0%	x	x	9%
CCc1nnc(NC(=O)[C@@H]2CCCN2C(=O)c2cccs2)s1	u	x	x	x	x	1%
Cc1c(N=Nc2ccc(O)cc2)c(=O)n(-c2ccccc2)n1C	138%	-10%	3%	3	-1%	-2%
Clc1ccc(-c2nnc3sc(-c4ccc(Br)o4)nn23)cc1	89µM*	u	0%	-15	-37%	-16%
Cn1c(CCNC(=O)C(C)(C)C)nc2ccccc21	12%	25µM*	43%	3	1%	-5%
CCOC(=O)c1c(C)oc2nc(C)nc(N3CCN(c4ccccc4F)CC3)c12	12%	-20%	19%	x	x	5%
O=C(Cc1ccc(Cl)c(Cl)c1)NNC(=S)NCC1CCCO1 (stereo unspecified)	-21%	6%	-2%	-1	-3%	-4%
O=C1/C(=C/c2cccnc2)CCC/C1=C\c1cccnc1	45µM*	22µM*	0%	0	-11%[11.6 µM]	4%
COc1cc(/C=N/NC(=O)c2ccccc2NS(=O)(=O)c2cccs2)ccc1O	u	-10%	x	-26	-30%	-15%
Cc1cc(C)nc(N/N=C/c2ccccc2OCC(=O)O)n1	10%	28µM*	-7%	7	-3%[11.6 µM]	-10%
O=C(COC(=O)c1ccc([N+](=O)[O-])cc1)Nc1cccnc1Cl	13%	1%	x	-5	6%	-7%
O=C1CNC(=O)/C1=C\c1ccc(O)cc1	-15%	u	2%	-62*	-36%	3%
COC(=O)CCC(=O)OC1(C)C(=O)C=C2C=C(C3CC3)N(C3CC3)C=C2C1=O (stereo unspecified)	14µM*	-14%	-11%	-3	6%	-16%
CC(CNC(=O)c1cc2ccccn2n1)c1ccccc1 (stereo unspecified)	29%	-10%	-2%	x	x	-5%
CCc1cc2c(=O)n(Cc3ccco3)c(SCC(=O)N(C)C3CCS(=O)(=O)C3)nc2s1 (stereo unspecified)	u	-10%	20µM*	-28	-13%	u
COc1ccc(NC(=O)c2ccco2)cc1NC(=O)COc1ccc(Cl)cc1C	-4%	79µM*	u	x	x	-11%
Cn1c(=O)[nH]c(Nc2ccccc2)c([N+](=O)[O-])c1=O	8%	-20%	0%	-58*	-3%	-4%
